Source: PubChem BioAssay (The Scripps Research Institute Molecular Screening Center)
Shown is part of a subset that was picked to be rich in hits.
TTR transcr act – activators of transthyretin transcription; SH-SY5Y TTR promoter Gaussia luciferase, luminescence; 100% = recombinant luciferase protein wells; activation, % at 16.7 µM; 1.3% of 92,000 active;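 active = activation above the mean of all tested compounds plus 3 SD, cut at about 9.5% in these data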;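 also: cells exposed to compounds for one day before reading; 0% = median of all test compound wells on the plate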
HuH7 TTR inh – counter-screen for TTR activators: TTR transcription inhibitors in HuH7 cells; shares compounds with TTR transcr act; HuH7 TTR promoter-Gaussia luciferase reporter, luminescence; inhibition, % at 16.7 µM; 4% of 1,100 active; AID 1117279;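 active = average inhibition above the solvent-only control wells' mean plus 3 SD, cut at about 15% in these data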;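 also: 0% = cells with DMSO only and 100% = cells with inhibitor control FD; inhibitors lower well luminescence so higher value means more inhibition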
TTR act confirm – human TTR transcription activation, confirmation | AID 1117280 | shares compounds with TTR transcr act | SHSY5Y TTR promoter Gaussia luciferase, luminescence; 100% = purified Lucia enzyme wells, no cells | 1,100 tested, under 10 active | activation, % at 16.7 µM;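 active = mean activation above a set limit taken from the earlier primary screen, cut at about 11% in these data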;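 also: 0% = DMSO-treated cells and 100% = recombinant Lucia luciferase without cells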
* = called active by the depositor.

SMILES | TTR transcr act | others
O=C(/C=C/c1ccc(-c2ccccc2)cc1)NC1=NCCS1 | 3
CCOC(=O)N/N=C/c1ccccc1OCc1ccc(Cl)cc1 | -2
CCC(C)N1C(=O)c2ccccc2C1C(=O)NC1CCCCCC1 (stereo not given) | 15* | HuH7 TTR inh=-24;TTR act confirm=0
COC(=O)[C@]12CCCCC=C1N(Cc1ccc(OC)cc1)C(=O)[C@@H]2CC(=O)NCc1ccc(C)o1 | 2
CN(C)[C@H]1CCN(c2cccc3c2S(=O)(=O)N2CC[C@@H](C2)O3)C1 | 1
C[C@@H]1CCN(C2CC2)S(=O)(=O)c2ccc(N3CCC[C@@H]3CO)cc2O1 | 0
COC(=O)C1CN(CCO)CCS(=O)(=O)N1Cc1cn(Cc2cccc(Cl)c2)nn1 (stereo not given) | 0
COc1ccc(S(=O)(=O)N2Cc3ccccc3CC2C(=O)Nc2ccc(O)cc2)cc1OC (stereo not given) | 1
c1ccc(-c2ccc(CNc3nc(-c4ccccn4)nnc3-c3ccccc3)cc2)cc1 | -4
CCCCSc1nc(O)c(Cc2ccccc2)c(=O)[nH]1 | 2
COc1ccc(/C=N/Nc2ccccc2)cc1Cn1nc(C)c([N+](=O)[O-])c1C | 13* | HuH7 TTR inh=-16;TTR act confirm=0
Clc1ccc([C@H]2OC[C@@]3(CNCc4ccccc4)CS[C@H](c4ccc(Cl)cc4)N23)cc1 | 0
O=S1(=O)c2c(cccc2N2CCC[C@H]2CO)OCCCN1C1CC1 | 0
O=C(CCSCCC(=O)NCC1CCCO1)NCC1CCCO1 (stereo not given) | -1
CCc1ccc(/C=C/C(=O)NC2=NCCS2)cc1 | -1
Oc1ccccc1NCC(O)Cn1ccc2ccccc21 (stereo not given) | 11* | HuH7 TTR inh=5;TTR act confirm=-1
COC(=O)[C@]12C[C@H](CC(=O)NCCCN3CCCC3=O)C(=O)N(CCC3=CCCCC3)C1=C[C@H](C1CCCC1)O[C@@H]2C | 0
O=C(NCc1cccc(C(F)(F)F)c1)O[C@H]1CC[C@@]23CCCN2C(=O)CCC[C@H]3C1 | 3
CCOC(=O)c1cc2cc(F)ccc2nc1C | 23* | HuH7 TTR inh=-4;TTR act confirm=-1
C[C@@H]1Cc2cc(O)c(O)c(O)c2C(=O)O1 | 2
CN1CC(O)([C@H](Cc2ccccc2)NC(=O)OC(C)(C)C)OCC1C(=O)NCc1cccc2ccccc12 (stereo not given in full) | -4
C[C@H](CO)N1C[C@H](C)[C@H](CN(C)S(=O)(=O)c2cccc(F)c2)Oc2cc(Br)ccc2S1(=O)=O | 2
Cn1c2ccccc2c(=O)c2c(=O)n(Cc3ccco3)c(-c3ccc(F)cc3)nc21 | 3
O=C1N2CCc3ccccc3C2CS(=O)(=O)N1CCc1ccccc1 (stereo not given) | -1
COC(=O)c1ccc(NC(=O)CCN2CCN(CCC(=O)Nc3ccc(C(=O)OC)cc3)CC2)cc1 | -7
SMILES | TTR transcr act | others
CC(=O)N/C(=C\c1ccccc1)C(=O)N1CCOCC1 | -2
CC(C)(C)CCNc1nc(-c2ccccn2)nnc1-c1ccccc1 | 2
C/C=C/c1ccc([C@H]2[C@@H](CN(CC(C)C)S(=O)(=O)c3ccccc3[N+](=O)[O-])N(C(=O)Nc3cccc(OC)c3)[C@H]2CO)cc1 | 0
O=S(=O)(Nc1ccc2c(c1)OCO2)c1ccccc1 | 0
C[C@H]1C2CC(OC(=O)Nc3cccc(F)c3)C(C2)[C@H]2CCCCN21 (stereo not given in full) | 1
CCOc1ccc(CCNC(=O)c2ccc(Oc3ccccc3)cc2)cc1OCC | 0
O=c1cc(N2CCN(c3ccnc4cc(Cl)ccc34)CC2)[nH]c(=O)n1C1CCCCC1 | 2
NC(=NCCc1ccccc1)NS(=O)(=O)c1cccs1 | 19* | HuH7 TTR inh=-8;TTR act confirm=0
COC(=O)[C@H](CCSC)NC(=O)NCc1ccccn1 | 19* | HuH7 TTR inh=-17;TTR act confirm=1
O=C1CC(c2ccc3ccccc3c2)N=C2N(Cc3ccc4c(c3)OCO4)C/C(=C/c3ccccc3)N12 (stereo not given) | -1
O=C(NCCc1nc2ccccc2[nH]1)/C(=C/c1ccco1)NC(=O)c1ccc(Br)cc1 | -1
C/C(=N/NS(=O)(=O)c1ccc(Cl)cc1)c1ccncc1 | 4
COc1ccc(S(=O)(=O)N2CCCC2C(=O)NCc2ccccc2Cl)cc1 (stereo not given) | -2
O=C(NCCc1c[nH]c2ccccc12)OCc1cn(Cc2cc(F)ccc2F)nn1 | -1
O=C(CN1C(=O)CSc2ccc(S(=O)(=O)N3CCOCC3)cc21)NCc1c(F)cccc1Cl | 0
CCOC(=O)c1c(C)nc(-c2ccccc2)nc1NC(=O)CC | -3
Cc1ccc(-c2c(NC(=O)c3ccc(F)cc3)nc3ncccn23)cc1 | -1
COC(C)(C)[C@H](O)COc1c2ccoc2cc2oc(=O)ccc12 | 13* | HuH7 TTR inh=-21;TTR act confirm=0
CS(=O)(=O)c1ccccc1C(=O)N(CCc1ccccc1)Cc1ccccc1 | -2
CCCCN(C)S(=O)(=O)c1c(C)[nH]c(=O)[nH]c1=O | 0
COC(C(=O)NC1CC1)c1ccccc1 (stereo not given) | 2
CCc1ccc(CCNC(=O)OC2CC3CC2[C@H]2CCCCN2[C@H]3C)cc1 (stereo not given in full) | -1
COC(=O)c1ccc(COC(=O)c2cccnc2Cl)cc1 | -1
CC(C)c1ccc2[nH]c(O)c(N=NC(=O)c3ccc(CSc4nncn4C)cc3)c2c1 | 9
Cc1ccc(-c2nc3cc(C)c(Br)c(C)n3c2CC2CCCCC2)cc1 | 9.8* | HuH7 TTR inh=-9;TTR act confirm=0
SMILES | TTR transcr act | others
COc1cccc(N2C(=O)C3NN=C(C(=O)CN4C(=O)c5ccccc5C4=O)C3C2=O)c1 (stereo not given) | 18* | HuH7 TTR inh=-5;TTR act confirm=0
O=C1N(c2ccccc2)CC2CC(c3ccccc3)N3CCCC123 (stereo not given) | 4
Cc1cc(C)c(OCCNCc2ccccc2)c(C)c1 | 13* | HuH7 TTR inh=-11;TTR act confirm=1
COc1ccccc1N1C(=O)[C@@H]2C(C(=O)CN3C(=O)c4ccccc4C3=O)=NN[C@@H]2C1=O | -1
COC(=O)[C@H](CCSC)NC(=O)Nc1ccc(C(C)C)cc1 | -1
COc1ccc2c(c1)sc(=N)n2CC(=O)Nc1cc(C)cc(C)c1 | 1
Cc1ccc[n+](CC(=O)c2ccc(NC(=O)c3ccccc3)cc2)c1 | 1
Cc1ccc(/C=C(\C#N)C(=O)NCC2CCCO2)o1 (stereo not given) | 5
CC1(C)COC(c2ccccc2Cl)OC1 | 0
COc1ccc(-n2c(N)c(C(=O)NCc3cccnc3)sc2=S)cc1 | 9.9* | HuH7 TTR inh=-24;TTR act confirm=0
C[C@H]1[C@@H](OC(=O)NCc2ccc(Cl)c(Cl)c2)CC[C@@]23CCCN2C(=O)CCC[C@@H]13 | -1
CN(C)C(CNC(=O)Cc1cccc(C(F)(F)F)c1)c1ccccc1 (stereo not given) | 15* | HuH7 TTR inh=-12;TTR act confirm=0
Cc1ccc(NC(=O)c2ncn(CCCNCCCN3CCCC3=O)n2)cc1C | -1
O=C(Cc1ccc(F)cc1)NC1CCSC1=O (stereo not given) | 2
COc1ccc(OC)c(NC(=O)C(=O)NNC(=O)COc2ccc(Br)cc2C)c1 | 43* | HuH7 TTR inh=-9;TTR act confirm=0
